Source: PubChem BioAssay
The list is not random: actives were taken first. Their share in the collection is about 8%.
SARS PLpro yeast: SARS-CoV PLP inhibition in yeast; AID 485353; S. cerevisiae expressing SARS-CoV PLpro, growth rescue; hit rate 0.19% among 330,000; Potency, µM (top dose mostly 32.9 µM), for the others: top-dose activity, positive = growth rescue, hits mostly activators; calls by dose curve; note: potency is the fitted concentration of half-maximal effect; 0% is about no effect; nearly all actives have a fitted effect of over 55% in size
MARV entry inh: Marburg virus entry inhibition; Marburg virus pseudotyped entry inhibition, cell reporter; Potency, µM (top dose mostly 37.8 µM), for the others: at the highest dose activity change, negative = inhibition, usual class: inhibitors; hit rate 1.8% among 300,000; AID 540276; calls by dose curve; tested in HEK293 cells; note: potency is the fitted concentration of half-maximal effect; % is set by controls: 0 for no effect and ±100 for the full control effect
FMDV antiviral: antivirals against foot and mouth disease virus; FMDV antiviral cell-based qHTS; hit rate 1.2% among 410,000; AID 1159524; Potency, µM (series often up to 57.9 µM), inactives show top-dose activity change, negative = inhibition, actives largely listed as inhibitors; calls by dose curve; tested in HEK293T cells; note: read-out not given here; potency is the fitted concentration of half-maximal effect; % is set by controls: 0 for no effect and ±100 for the full control effect; nearly all actives have a fitted effect of over 45% in size
Lassa entry inh: Lassa virus entry inhibition. Lassa virus pseudotype entry inhibition, cell reporter. Potency, µM (highest dose often 37.9 µM), without a hit: at the highest dose activity change, negative = inhibition, actives largely listed as inhibitors. hit rate 1.2% among 300,000. AID 540256; calls by dose curve; tested in HEK293 cells; note: potency is the fitted concentration of half-maximal effect; % is set by controls: 0 for no effect and ±100 for the full control effect; nearly all actives have a fitted effect of over 50% in size
HCMV inh: human cytomegalovirus inhibition. HFF cells, HCMV-luciferase reporter, 72 h; active compounds read low. activity change, negative = inhibition, % at 57.5 µM. hit rate 4.5% among 410,000; in the data active = activity change below about -60%; inconclusive = no clear call, values can overlap the other calls; inactive = above about -39%; note: % is set by controls: 0 for no effect and ±100 for the full control effect
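Two-dose cell screen: HFF monolayers treated with compounds and infected with luciferase-expressing HCMV at 1 PFU/cell, 72 h at 37C, then lysed for luciferase measurement.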
HCV inh: HCV inhibition | Huh7.5.1 HCVcc-Cre infection, luciferase reporter, 44 h | Potency, µM (titrated, usually from 41.8 µM), for inactives: top-dose activity change, negative = inhibition, hits mostly inhibitors | hit rate 3.4% among 340,000 | AID 651820; active = well fitted inhibition curve with a large enough effect; inconclusive = small, poorly fitted or top-dose-only effect, or another doubt; inactive = no such curve, though single readings can be large or run the other way; note: potency is the fitted concentration of half-maximal effect; % is set by controls: 0 for no effect and ±100 for the full control effect
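Cells seeded at 1,000/well and cultured 4 h, then compounds added followed by HCVcc-Cre virus (~0.5 moi). After 44 h further culture, luciferase substrate was added, plates held 15 min at room temperature, and luminescence read for 15 sec.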
Active calls of the source: *; ? = inconclusive; . = no result given; ! = a repeat was not active; [ ] = another dose, or the depositor's remark.

SMILES | SARS PLpro yeast | MARV entry inh | FMDV antiviral | Lassa entry inh | HCMV inh | HCV inh
COc1ccc(C(=O)Nc2ccccc2C(N)=O)cc1 | -6.4% | 25.0% | 27.9% | -0.9% | 127.5 | 9.5%
N#CC(C(=O)c1ccccc1)=C1SCCS1 | -0.7% | 29.6% | 28.3% | ? | 22.1 | 8.3%
CCOC(=O)/C(=C\c1ccc([N+](=O)[O-])o1)NC(=O)c1ccccc1 | -0.3% | 1.7% | . | -12.2% | . | ?
Cc1ccc(-c2ccc(CN3C(CC(C)C)C(=O)N(Cc4cn(CCC5OCCO5)nn4)CCS3(=O)=O)cc2)cc1 (stereo unspecified) | . | ? | ? | . | -101.2* | .
COC(=O)C1CCCCN1Cc1ccc2c(c1)CN(C(=O)c1ccc(F)cc1)CCO2 (stereo unspecified) | . | . | -7.6% | . | . | .
CCN1c2ccccc2NC2C1C(C(C)=O)C(=O)N2c1ccc(Cl)cc1 (stereo unspecified) | -12.3% | ? | . | ? | 32.8 | 10µM*
COc1ccc(NC(=O)CN(C)C(=O)c2sc3ccccc3c2Cl)cc1 | -5.2% | 21.2% | -0.2% | ? | -38.1 | ?
O=C(NCc1ccncc1)c1ccc(-c2ccc(F)c(F)c2)c2ccoc12 | . | . | ? | . | -72.7* | .
CCN(CC(O)Cn1c2ccccc2c2ccccc21)S(=O)(=O)c1ccc(F)cc1 (stereo unspecified) | -31.8% | ? | 28.2µM* | -3.1% | 11.1 | ?
COc1ccc2c(c1)C13CCCCC1C(C2)N(C)CC3 (stereo unspecified) | . | 11.2µM* | . | ? | . | .
CCc1ccc(NC(=O)NNC(=O)c2ccc3ccccc3c2O)cc1 | 0.2% | . | 13.6% | . | -82.3* | 5.6%
O=C(N[C@H](c1ccccc1)C1CCCC=C1c1ccccc1)C(F)(F)F (stereo partly specified) | . | -24.1%[14.2 µM] | . | . | . | .
COc1ccc(N2CCN(C(=O)c3cc4c(-c5cccc(OC)c5)nn(C)c4s3)CC2)cc1 | -6.4% | -1.9%[46.1 µM] | -2.1% | ? | -24.1 | 6.31µM*
CC(=O)c1cccc(NC(=O)c2cccc3c(-c4cccc(C(N)=O)c4)coc23)c1 | . | . | 35.5µM* | . | ? | .
O=S(=O)(Nc1nc2ccccc2nc1Nc1ccc(N2CCOCC2)cc1)c1cc(Cl)ccc1Cl | 11.3% | 7.3µM* | -20.6% | ? | -22.8 | ?
Cc1ccc2c(c1)N(C)/C(=C/c1cccc[n+]1C)S2 | -2.8% | ? | -22.2% | ? | -97.9* | ?
Cc1ccc(C(=O)N/C(=C\c2cccs2)C(=O)NCCc2c[nH]c3ccccc23)cc1 | 13.1% | ? | -5.7% | 1.4% | -2.3 | ?
CCCOc1ccc(C(=O)Nc2cccc(NC(=O)c3ccc(Cl)cc3Cl)c2)cc1 | . | . | -10.4% | -23.3%[46.1 µM] | -91.1* | .
CC(=O)N1CCc2c(sc(NC(=O)C3COc4ccccc4O3)c2C(N)=O)C1 (stereo unspecified) | -1.5% | 0.5%[46.1 µM] | 7.6% | -4.5%[46.1 µM] | 36.7 | ?
COc1cccc(N/C(SCc2ccccc2C)=C(/C#N)C(=O)NCc2cccs2)c1 | -3.1% | ? | -5.4% | ? | -80.3* | -24.5%
COc1ccccc1-n1c(SCC(=O)NCc2ccc3c(c2)OCO3)nc2cc([N+](=O)[O-])ccc21 | 6.3% | 24.3% | 1.5% | ? | -10.9 | 25.1µM*
O=[N+]([O-])c1ccc(Cl)c(C2Nc3cccc4cccc(c34)N2)c1 | -9.1% | -25.7% | -23.0% | 1.5% | -81.5* | -29.1%
COc1ccc(N(CC(=O)Nc2ccc(Cl)cc2C)S(=O)(=O)c2ccccc2)c(OC)c1 | . | ? | -10.4% | ? | -71.3* | .
COC(=O)c1scc(-c2ccc(C)cc2)c1S(=O)(=O)Nc1cc(Cl)ccc1C | . | . | 69.2% | 14.3%[46.1 µM] | 4.4 | .
Cc1ccc2cc3cc(C(=O)NCCCN4CCCCCC4)oc3nc2c1 | -1.2% | -2.6%[46.1 µM] | -11.7% | -1.4% | 26.5 | ?
SMILES | SARS PLpro yeast | MARV entry inh | FMDV antiviral | Lassa entry inh | HCMV inh | HCV inh
Cc1cc(C)cc(OCC(=O)NCC2CCCO2)c1 (stereo unspecified) | -9.1% | 5.3% | . | 7.1% | -65.3* | 7.6%
CCN(CC)S(=O)(=O)c1cc(C)ccc1NC(=S)Nc1cccnc1 | -0.3% | 11.2µM* | -8.5% | ? | -68.8* | 11.2µM*
CCN(CC)CCNC(Cc1ccccc1)c1cccc(OC)c1 (stereo unspecified) | . | ? | -13.7% | ? | 22.4 | -0.1%
COC(=O)c1ccc(-n2c(C)cc(C(=O)CCl)c2C)cc1 | -4.3% | . | 31.6µM* | . | -84.5* | 6.31µM*
CN1C(=O)[C@]2(c3ccccc31)[C@H]1CCCC=C1C(C#N)=C(N)C2(C#N)C#N | . | -5.9% | . | . | . | .
O=C(CC1SC(=Nc2cccc3ccccc23)N(Cc2ccccn2)C1=O)Nc1ccccc1Br (stereo unspecified) | -5.4% | ? | 6.9% | ? | 33.3 | -3.5%
Cc1ccc(OCCCCNC(C)(C)C)c([N+](=O)[O-])c1 | 4.7% | 15.8µM* | -21.3% | -1.1% | -13.2 | ?
Nc1ccc(C(=O)OCc2nc3cc4ccccc4cc3[nH]2)cc1 | 2.0% | 1.64µM* | 19.9% | 2.59µM* | -93.1* | -28.4%
CCc1nc(SCC(=O)O)c(C#N)cc1C | -5.1% | -0.8% | . | 16.3% | 0.9 | -4.0%
C[C@H]1[C@@H](NS(=O)(=O)c2ccc([N+](=O)[O-])cc2[N+](=O)[O-])CC[C@@]23CCCN2C(=O)CCC[C@@H]13 | . | . | . | . | 12.1 | .
COc1ccc2c3c(n(C)c2c1)[C@@H](CO)N(Cc1cc(F)ccc1F)CC31CN(C(C)=O)C1 | . | . | . | . | -35.9 | .
Cc1nc2ccccc2c(=O)n1NC(=O)c1c(F)cccc1F | 18.1% | . | -18.5% | . | -68.7* | 2.2%
C[C@@H]1COC(=O)[C@H](NC(=O)OCC2c3ccccc3-c3ccccc32)C/C=C\C[C@@H](CC(=O)N[C@H](CO)Cc2ccccc2)C(=O)N1 | -24.5% | . | -2.6% | . | -22.9 | ?
COc1cccc(C2c3cc4c(cc3OC(N3CCOCC3)C2C)OCO4)c1O (stereo unspecified) | . | -10.7% | -2.4% | ? | 14.3 | -20.7%
C=CCN1CC[C@]23CCCCC2[C@H]1Cc1ccc(O)cc13 (stereo partly specified) | . | 7.94µM*! | . | -7.8% | . | .
Cc1ccc(SCc2nn(C)c(Cl)c2C=O)cc1 | -6.8% | 2.8%[46.1 µM] | 54.5% | -0.5% | -38.1 | -17.2%
COc1ccc(-c2nc(C(N)=O)c3[nH]c(=O)n(-c4cccc(Cl)c4)c3n2)cc1OC | 0.2% | ? | ? | ? | -30.0 | ?
COc1cc(Nc2nccc3[nH]c(-c4cccc(C(F)(F)F)c4)nc23)cc(OC)c1OC | . | . | . | . | 7.2 | .
O=C(c1ccccc1)[C@@H]1[C@@H]2C(=O)N(c3ccc(F)cc3)C(=O)[C@@H]2C2CCCN21 (stereo partly specified) | -2.6% | . | -16.3% | . | -66.9* | 12.6%
Cc1cc(C)cc(OCC(=O)NNC(=S)NC(=O)C2CC2)c1 | 0.4% | ? | ? | -17.4%[46.1 µM] | -80.3* | -5.0%
Cc1ccc(C2c3[nH]c4ccccc4c3CCN2C(=O)CCC2CCCC2)cc1 (stereo unspecified) | . | . | -29.1% | ? | -93.1* | .
N#CC1=C(N)OC2=C(CC/C2=C\c2ccccc2Cl)C1c1ccccc1Cl (stereo unspecified) | 3.1% | 0.0% | -28.1% | . | ? | ?
CC(=O)Nc1ccc(S(=O)(=O)Nc2ncccn2)cc1 | 8.0% | 9.9% | 10.7% | ? | 15.5 | 2.0%
COc1ccc(CNc2ccnc(-c3cccc(NS(C)(=O)=O)c3)n2)c(OC)c1 | . | . | 9.9% | . | . | .
